Compounds without any hit were thinned out: in the full panel of roughly 83,000, 20% have a hit.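 In brief: 96-well plates, 48 h treatment, single concentration, percent growth endpoint.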 Unmarked numbers belong to inactive results. The source made the active and inactive calls. Rule for the calls: active = growth percent below 10; inactive = the rest.
Key:
Experiment in all cases: NCI-60 one-dose screen, 48 h (100 = growth as untreated, 0 = no growth, -100 = all killed)
Conditions in all cases: 10 µM unless noted
[1] = tested on: SK-MEL-2 melanoma
[2] = tested on: EKVX NSCLC
[3] = tested on: SN12C renal
[4] = tested on: UO-31 renal
[5] = tested on: TK-10 renal
[6] = tested on: A498 renal
[7] = tested on: CCRF-CEM leukemia
[8] = tested on: MOLT-4 leukemia
[9] = tested on: SR leukemia
[10] = tested on: RPMI-8226 leukemia
[11] = tested on: OVCAR-8 ovarian
[12] = tested on: OVCAR-5 ovarian
[13] = tested on: OVCAR-4 ovarian
[14] = tested on: SK-OV-3 ovarian
[15] = tested on: IGROV1 ovarian
[16] = tested on: OVCAR-3 ovarian
[17] = tested on: HS 578T breast
[18] = tested on: NCI/ADR-RES ovarian
[19] = tested on: CAKI-1 renal
[20] = tested on: ACHN renal

| Structure (SMILES) | growth [1] | growth [2] | growth [3] | growth [4] | growth [5] | growth [6] | growth [7] | growth [8] | growth [9] | growth [10] | growth [11] | growth [12] | growth [13] | growth [14] | growth [15] | growth [16] | growth [17] | growth [18] | growth [19] | growth [20] |
| --- | --- | --- | --- | --- | --- | --- | --- | --- | --- | --- | --- | --- | --- | --- | --- | --- | --- | --- | --- | --- |
| CCCCOC(=O)c1ccc(NC(=O)C(C)N2CCOCC2)cc1 (stereo not given) | 90.6% | 109% | 104% | 88.3% | 97.2% | 99.5% | 72.4% | 94.9% | 98.1% | 88.1% | 95.6% | 112% | 124% | 109% | 103% | 102% | 99% | 101% | – | – |
| Nc1nc(I)c2ncn(C3OC(CO)C(O)C3O)c2n1 (stereo not given) | 159% | 96.6% | 100% | 96% | 134% | 103% | 116% | 109% | 107% | 157% | 112% | 104% | 129% | 100% | 121% | 112% | 136% | 105% | 9.47% (active) | – |
| Cc1ccccc1NC(=O)CN(C)C | 84.8% | 108% | 97% | 81.2% | 86.8% | 83.8% | 107% | 94.2% | 104% | 111% | 108% | 95.8% | 118% | 101% | 96% | 113% | 113% | 101% | 103% | – |
| CC(C)n1nc(C#Cc2cccc(NC(=O)c3cccc(C(F)(F)F)c3)c2)c2c(N)ncnc21 | -65.2% (active) | 1.52% (active) | -8.6% (active) | -51.4% (active) | -56.8% (active) | -80.6% (active) | 11.8% | 2.57% (active) | – | -11.8% (active) | -12.7% (active) | -27.5% (active) | 11.4% | -51.6% (active) | -61.6% (active) | 1.38% (active) | -31.2% (active) | -13% (active) | -40.9% (active) | – |
| C[C@@H]1CC[C@@H]2[C@@H]1[C@H](OC(=O)/C=C/c1ccccc1)[C@]1(CCCOCCOCCOCCOC(=O)CCCC[C@@H]3SC[C@@H]4NC(=O)N[C@@H]43)C[C@@H](OC(=O)CO)[C@@]2(C)O1 | 108% | 101% | 106% | 83.1% | 99% | 97.1% | 98.2% | 97.9% | 88.3% | 112% | 113% | 101% | 95.7% | 102% | 107% | 104% | 99.5% | 105% | 91.5% | – |
| C=CCO[C@H]1CO[C@H]2[C@@H]1OC[C@@H]2Oc1ccc(Nc2ccnc(Nc3ccc(O[C@H]4CO[C@H]5[C@@H]4OC[C@@H]5OCC=C)c(Cl)c3)n2)cc1Cl | 104% | -71% (active) | -95.5% (active) | -91.3% (active) | -54.4% (active) | – | -9.75% (active) | -39.3% (active) | -1.74% (active) | -32.7% (active) | -4.18% (active) | -55.7% (active) | -86.7% (active) | 115% | -94.1% (active) | -85.5% (active) | -38.6% (active) | -63.6% (active) | -7.16% (active) | – |
| NS(=O)(=O)c1cnccc1-n1ccc(=O)c(S(N)(=O)=O)c1 | 81.1% | 90.3% | 92.6% | 68.6% | 83.8% | – | 88.5% | 76.9% | 86.5% | 60.4% | 100% | 89.7% | 95.2% | 81.1% | – | 93.3% | 64% | 98.5% | – | 93.6% |
| O=C(NCc1cn(Cc2cccc(Oc3ccccc3)c2)nn1)c1cccnc1NCc1ccc(Cl)cc1 | 13.9% | 30.7% | 40.9% | 30.5% | 62.2% | -4.32% (active) | – | 14.6% | 19.3% | -9.55% (active) | 32.6% | 51.5% | 43.8% | 21.4% | 60.1% | 2.33% (active) | 23.8% | 0.306% (active) | 32.2% | – |
| COc1cc2c(cc1OC)-c1ccc3cc4c(cc3c1N(CCN(C)C)C2)OCO4 | 36% | 25.4% | 0.583% (active) | 24.2% | 16.6% | -33.8% (active) | -1.03% (active) | 0.14% (active) | 1.13% (active) | -41.1% (active) | -24.7% (active) | 8.24% (active) | 26.7% | -21.2% (active) | -31.2% (active) | 8.78% (active) | -2.39% (active) | 72.3% | – | – |
| CCN(CC)CCOc1ccc(/C(=C(\C)c2ccc(F)c(OC)c2)c2ccc(Cl)cc2)cc1 | 67.7% | 56.4% | 38% | 7.48% (active) | 49.5% | 48.1% | 13.9% | -1.16% (active) | -22.2% (active) | – | 17.4% | 40.9% | 26.6% | 54% | 29.7% | 16.6% | 16% | 39.8% | 17.1% | – |
| CN(C)CCC(O)(Cc1ccccc1)c1ccccc1 (stereo not given) | 100% | 99.5% | 105% | 87.8% | 93.8% | – | 112% | 102% | 102% | – | 105% | 103% | 110% | 99.6% | 113% | – | 99.8% | 109% | 83.6% | – |
| Cc1cc(-c2ccccc2)cc(SC#N)[n+]1[O-] | 49.1% | 26.2% | 51.7% | 40.4% | 55.9% | 67.7% | 6.22% (active) | 10.1% | 8.25% (active) | 19.2% | 31.7% | 75.4% | 41.2% | 45.1% | 35.3% | 39.6% | 80.1% | 19.7% | – | – |
| O=C1NN(C(=O)c2ccc(O)cc2)C(c2ccccc2)=N/C1=C\c1cn(-c2ccccc2)nc1-c1ccccc1 | 100% | 102% | 89.2% | 78.6% | 84.7% | 88.8% | 89.7% | – | – | 90% | 97.2% | 94% | 95.3% | 92.6% | 91.5% | 112% | 99.8% | 99.7% | 98.6% | – |
| COc1cc2c(cc1OC)-c1ccc3cc4c(cc3c1N(CCCN1CCCCC1)C2)OCO4 | 68.8% | 69.4% | 30.5% | 37.6% | 73.2% | 65% | 19.6% | 6.01% (active) | -7.48% (active) | 14.5% | 32.6% | 74.7% | 63.4% | 75.7% | 33.7% | 60.8% | 56.1% | 54.7% | – | – |
| CN(C)CCOC(=O)Nc1ccc(Cl)cc1 | 79.4% | 101% | 107% | 71.2% | 95.1% | 113% | 80.5% | 89.9% | 101% | 94.3% | 97.5% | 109% | 117% | 96.9% | 103% | 106% | 94.7% | 104% | – | – |
| COC(=O)c1ccc(CSc2nnc(-c3ccncc3)o2)cc1 | 102% | 101% | 96.2% | 79.7% | 116% | 120% | 99.3% | – | – | 102% | 101% | 104% | 99.5% | 102% | 98.9% | 112% | 107% | 104% | 90.3% | – |
| O=C(/C=C/C12c3ccccc3C(c3ccccc31)C1C(=O)NC(=O)C12)c1ccc(Cl)cc1 (stereo not given) | -7.61% (active) | 17.8% | -14.4% (active) | -55.2% (active) | 12.6% | – | 11.5% | 11.1% | 13.3% | -10.1% (active) | 16% | -2.53% (active) | 30.4% | – | -38.6% (active) | -57.8% (active) | 11.6% | 4.42% (active) | 33.6% | – |
| CCCCCCCCn1cc(C2=C(c3coc4ccc(OC)cc34)C(=O)NC2=O)c2ccccc21 | 107% | 102% | 102% | 85.7% | 97.6% | – | 99% | 125% | 119% | 119% | 94.2% | 90.8% | 106% | – | 104% | 107% | 101% | 101% | 99.7% | – |

From PubChem BioAssay (NCI)
